Results as given in PubChem BioAssay.
The source made the active and inactive calls. Rule as the data show it, unless noted: active = inhibition above about 44%; inactive = the rest.

How the values were obtained:
[1] = target: Nuclear receptor coactivator 3 (Homo sapiens) (UniProt Q9Y6Q9); assay: NCOA3 GAL4-fusion reporter inhibition – cell-based, luminescence, quadruplicate, confirmation (AID 588792;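 active = mean inhibition over 43.08%, the solvent-only control mean plus 3 SD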;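 also: 0% = DMSO treated cells and 100% = gossypol at 36 µM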); conditions: HEK293 GAL4-SRC3 luciferase reporter, at 3.6 µM, stronger effect = higher value
[2] = test system: transactivating tegument protein VP16 (Human herpesvirus 1), Gal4-VP16 luciferase reporter; assay: repression of VP16-driven luciferase reporter – cell-based, luminescence, high throughput, counter-screen for SRC3 inhibitor project (AID 588794; in the data active = inhibition above about 30%); conditions: mammalian cells, at 3.6 µM, stronger effect = higher value
[3] = target: Nuclear receptor coactivator 1 (Homo sapiens) (UniProt Q15788); assay: NCOA1 GAL4-fusion reporter inhibition – cell-based, luminescence, quadruplicate, confirmation (AID 588820;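 active = mean inhibition above 46.68%, the untreated control wells mean plus 3 SD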;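 also: 0% = DMSO wells and 100% = gossypol 36 µM treated wells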); conditions: HEK293 GAL4-SRC1 luciferase reporter, at 3.6 µM, stronger effect = higher value
[4] = repression of VP16-driven luciferase reporter – cell-based, luminescence, high throughput, counter-screen for SRC1 inhibitor project (AID 588824; in the data active = inhibition above about 25%); conditions: cell-based VP16 transactivation luciferase luminescence; at 3.6 µM; stronger effect = higher value
[5] = StAR promoter reporter inhibitors, counter-screen for LRH-1 inverse agonist project, cell-based, luminescence, high throughput (AID 651611; in the data active = inhibition above about 28%); conditions: StAR promoter luciferase reporter counterscreen, at 3.6 µM, stronger effect = higher value
[6] = target: Nuclear receptor subfamily 5 group A member 2 (Homo sapiens) (UniProt O00482); assay: NR5A2 activity suppression in reporter cells – cell-based, luminescence, confirmation (AID 651613; in the data active = inhibition above about 42%;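 also: HEK293T cells co-transfected with LRH-1 and StAR promoter luciferase reporter; 0% = vehicle wells and 100% = parental cells lacking receptor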); conditions: cell-based LRH-1 luciferase reporter, inverse agonism; at 3.6 µM; stronger effect = higher value
[7] = target: Steroidogenic factor 1 (Homo sapiens) (UniProt Q13285); assay: inverse agonism at SF1 nuclear receptor – cell-based, luminescence, high throughput, counter-screen for LRH-1 inverse agonist project (AID 651614); conditions: cell-based SF1 luciferase reporter, at 3.6 µM, stronger effect = higher value;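 also: cells cotransfected with StAR promoter reporter and SF1 expression vector; 0% = vehicle on cells with receptor and 100% = vehicle on cells lacking receptor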
[8] = compounds suppressing VP16-driven luciferase signal – cell-based, luminescence, high throughput, counter-screen for LRH-1 inverse agonist project (AID 651615; in the data active = inhibition above about 33%); conditions: Gal4-VP16 luciferase reporter cells, at 3.6 µM, stronger effect = higher value

Measured: inhibition

Sequence of Steroidogenic factor 1 (Homo sapiens) (Q13285 whole entry, looked up, the tested form may be a part): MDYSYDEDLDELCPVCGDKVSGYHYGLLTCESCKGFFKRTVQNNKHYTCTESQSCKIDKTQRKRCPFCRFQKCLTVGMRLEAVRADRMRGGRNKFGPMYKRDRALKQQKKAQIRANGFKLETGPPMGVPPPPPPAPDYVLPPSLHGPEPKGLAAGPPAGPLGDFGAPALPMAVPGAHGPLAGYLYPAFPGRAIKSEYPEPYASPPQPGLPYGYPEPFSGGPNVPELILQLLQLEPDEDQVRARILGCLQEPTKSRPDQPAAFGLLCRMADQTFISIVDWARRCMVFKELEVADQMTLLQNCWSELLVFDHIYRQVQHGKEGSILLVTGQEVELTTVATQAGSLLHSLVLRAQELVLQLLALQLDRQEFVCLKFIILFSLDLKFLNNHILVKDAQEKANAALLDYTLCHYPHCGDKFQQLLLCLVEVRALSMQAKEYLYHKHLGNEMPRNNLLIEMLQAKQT
Sequence of Nuclear receptor coactivator 3 (Homo sapiens) (Q9Y6Q9 whole entry, looked up, the tested form may be a part): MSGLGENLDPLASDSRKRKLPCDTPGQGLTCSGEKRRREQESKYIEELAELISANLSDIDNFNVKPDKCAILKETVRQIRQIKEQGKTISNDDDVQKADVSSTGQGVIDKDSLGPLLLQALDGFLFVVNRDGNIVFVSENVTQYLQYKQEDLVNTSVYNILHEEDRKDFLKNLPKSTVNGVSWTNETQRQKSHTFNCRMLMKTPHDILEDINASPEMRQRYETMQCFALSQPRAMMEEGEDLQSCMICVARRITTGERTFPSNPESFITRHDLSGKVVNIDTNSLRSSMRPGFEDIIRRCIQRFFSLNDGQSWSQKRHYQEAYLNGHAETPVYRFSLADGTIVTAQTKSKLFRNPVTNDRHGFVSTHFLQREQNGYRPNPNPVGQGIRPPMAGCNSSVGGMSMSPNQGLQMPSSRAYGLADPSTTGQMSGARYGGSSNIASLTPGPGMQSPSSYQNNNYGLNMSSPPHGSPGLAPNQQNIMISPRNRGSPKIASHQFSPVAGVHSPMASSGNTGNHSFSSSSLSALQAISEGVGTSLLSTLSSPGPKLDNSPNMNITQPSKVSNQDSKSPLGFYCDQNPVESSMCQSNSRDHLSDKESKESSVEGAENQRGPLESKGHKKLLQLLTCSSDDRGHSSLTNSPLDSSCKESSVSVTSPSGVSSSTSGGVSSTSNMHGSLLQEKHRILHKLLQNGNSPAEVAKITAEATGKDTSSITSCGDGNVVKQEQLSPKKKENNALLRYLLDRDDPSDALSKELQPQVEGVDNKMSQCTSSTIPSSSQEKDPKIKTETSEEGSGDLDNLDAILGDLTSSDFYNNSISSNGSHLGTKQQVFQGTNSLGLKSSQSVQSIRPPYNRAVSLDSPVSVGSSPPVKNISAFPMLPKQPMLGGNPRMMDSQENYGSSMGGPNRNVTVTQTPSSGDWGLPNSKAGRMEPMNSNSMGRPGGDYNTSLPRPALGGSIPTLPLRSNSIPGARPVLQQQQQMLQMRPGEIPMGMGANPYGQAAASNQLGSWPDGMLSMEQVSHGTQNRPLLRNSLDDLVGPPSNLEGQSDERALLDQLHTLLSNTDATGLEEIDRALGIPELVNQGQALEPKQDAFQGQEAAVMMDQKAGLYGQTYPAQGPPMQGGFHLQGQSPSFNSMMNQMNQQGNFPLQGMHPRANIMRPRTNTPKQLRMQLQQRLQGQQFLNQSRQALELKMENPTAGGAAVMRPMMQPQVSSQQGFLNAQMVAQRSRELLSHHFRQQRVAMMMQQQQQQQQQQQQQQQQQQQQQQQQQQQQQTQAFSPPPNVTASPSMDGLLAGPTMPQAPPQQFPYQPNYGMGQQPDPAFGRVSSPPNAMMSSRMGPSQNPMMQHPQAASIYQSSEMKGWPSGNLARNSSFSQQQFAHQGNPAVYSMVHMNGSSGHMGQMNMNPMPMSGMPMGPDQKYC
Sequence of Nuclear receptor subfamily 5 group A member 2 (Homo sapiens) (O00482 whole entry, looked up): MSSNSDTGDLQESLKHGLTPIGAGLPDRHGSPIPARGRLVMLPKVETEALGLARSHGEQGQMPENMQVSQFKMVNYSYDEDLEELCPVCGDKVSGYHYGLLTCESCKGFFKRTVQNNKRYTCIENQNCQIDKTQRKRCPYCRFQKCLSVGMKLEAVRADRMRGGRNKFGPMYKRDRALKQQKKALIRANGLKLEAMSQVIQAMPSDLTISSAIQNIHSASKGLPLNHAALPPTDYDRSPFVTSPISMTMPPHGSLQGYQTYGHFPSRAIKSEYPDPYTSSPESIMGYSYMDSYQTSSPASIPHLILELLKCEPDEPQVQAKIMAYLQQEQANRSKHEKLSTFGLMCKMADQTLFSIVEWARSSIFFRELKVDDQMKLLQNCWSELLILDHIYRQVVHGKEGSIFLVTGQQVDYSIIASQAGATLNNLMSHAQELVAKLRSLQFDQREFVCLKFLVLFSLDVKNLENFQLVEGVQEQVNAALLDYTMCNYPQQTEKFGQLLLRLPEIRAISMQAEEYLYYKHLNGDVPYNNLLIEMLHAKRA
Sequence of Nuclear receptor coactivator 1 (Homo sapiens) (Q15788 whole entry, looked up, the tested form may be a part): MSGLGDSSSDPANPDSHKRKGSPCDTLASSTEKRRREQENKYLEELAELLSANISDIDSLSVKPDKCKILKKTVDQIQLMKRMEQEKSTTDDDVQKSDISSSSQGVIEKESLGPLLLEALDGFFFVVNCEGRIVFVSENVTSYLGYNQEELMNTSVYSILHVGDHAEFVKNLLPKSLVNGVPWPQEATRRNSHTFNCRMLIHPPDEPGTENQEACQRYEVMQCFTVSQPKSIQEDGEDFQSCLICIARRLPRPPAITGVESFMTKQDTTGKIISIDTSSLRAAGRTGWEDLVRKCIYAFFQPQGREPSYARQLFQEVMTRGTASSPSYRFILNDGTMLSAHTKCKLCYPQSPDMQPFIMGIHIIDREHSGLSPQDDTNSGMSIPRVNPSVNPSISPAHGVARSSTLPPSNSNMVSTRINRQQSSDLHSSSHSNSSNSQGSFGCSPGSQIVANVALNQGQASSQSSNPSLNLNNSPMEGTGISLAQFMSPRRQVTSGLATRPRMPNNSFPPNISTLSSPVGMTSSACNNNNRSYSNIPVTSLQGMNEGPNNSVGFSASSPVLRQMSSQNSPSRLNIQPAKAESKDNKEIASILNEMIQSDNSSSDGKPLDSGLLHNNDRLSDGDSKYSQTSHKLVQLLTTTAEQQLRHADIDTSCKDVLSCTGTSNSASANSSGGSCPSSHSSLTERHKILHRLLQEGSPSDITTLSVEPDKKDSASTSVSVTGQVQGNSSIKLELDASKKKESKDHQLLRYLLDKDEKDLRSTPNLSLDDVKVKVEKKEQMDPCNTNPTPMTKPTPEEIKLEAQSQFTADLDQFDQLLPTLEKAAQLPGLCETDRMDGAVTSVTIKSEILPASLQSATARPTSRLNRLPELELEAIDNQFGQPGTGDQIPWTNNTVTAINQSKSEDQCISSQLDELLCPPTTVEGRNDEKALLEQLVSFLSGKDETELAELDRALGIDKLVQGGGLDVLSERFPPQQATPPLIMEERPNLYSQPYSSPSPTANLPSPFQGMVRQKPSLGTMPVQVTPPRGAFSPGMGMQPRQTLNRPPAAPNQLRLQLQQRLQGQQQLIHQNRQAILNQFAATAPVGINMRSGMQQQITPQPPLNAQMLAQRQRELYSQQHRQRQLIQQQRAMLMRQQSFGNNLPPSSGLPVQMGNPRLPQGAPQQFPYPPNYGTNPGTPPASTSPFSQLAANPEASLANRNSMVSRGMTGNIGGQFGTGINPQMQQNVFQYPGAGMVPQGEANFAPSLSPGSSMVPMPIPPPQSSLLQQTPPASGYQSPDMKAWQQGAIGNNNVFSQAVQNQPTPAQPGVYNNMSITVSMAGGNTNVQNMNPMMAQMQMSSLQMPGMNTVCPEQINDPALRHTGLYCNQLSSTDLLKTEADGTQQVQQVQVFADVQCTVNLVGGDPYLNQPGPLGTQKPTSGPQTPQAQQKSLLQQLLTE

COc1ccc(CCNc2ncnc3c2oc2ccccc23)cc1OC
active: [2] 34.9% | [4] 32.5% | [5] 34.5% | [6] 51.8% | [7] 58.1% | [8] 55.6%
inactive: [1] 15.8% | [3] 2.85%

O=C(NCc1ccco1)c1cccc(NC(=O)c2ccccc2)c1
inactive: [1] 23.4% | [3] 33.7%
active: [2] 52.9% | [4] 53.1% | [5] 58.8% | [6] 65.6% | [7] 66% | [8] 69.5%

CN(C)c1ccc(C=c2c3ccccc3n3c2cc(-c2ccccc2)[n+]3C)cc1
active: [1] 65.7% | [2] 84.2% | [3] 56.7% | [4] 88.2% | [5] 74% | [6] 109% | [7] 94.8% | [8] 93.5%

NC1=C(Cl)C(=O)c2ccc(S(N)(=O)=O)cc2C1=O
active: [1] 97.5% | [2] 93.7% | [3] 82% | [4] 92.8% | [5] 89.7% | [6] 106% | [7] 94% | [8] 95.8%

CCN(CC)c1ccc(C(NC(=O)C(C)C)c2ccc3cccnc3c2O)cc1 (stereo not drawn)
active: [1] 55.9% | [2] 56% | [3] 78.3% | [4] 66.5% | [5] 86.3% | [6] 103% | [7] 90% | [8] 84.9%

CC(=NNC(=S)Nc1ccc(C)cc1)c1ccccn1
active: [1] 59% | [2] 69.9% | [3] 46.8% | [4] 66% | [5] 66.1% | [6] 68.7% | [7] 85.4% | [8] 52.6%
